Compound activity from PubChem.
Compounds with a hit are over-represented: about 3.6% of the library has one in this group of screens.
SARS 3CLpro inh = SARS-CoV 3CLpro protease inhibition | recombinant SARS-CoV 3CLpro, quenched FRET peptide cleavage | inhibition, % at 6 µM | 0.14% of 290,000 active | P0C6X7; in the data active means inhibition above about 12%
BoNT F protease = blocks Botulinum neurotoxin F light chain protease; 0.22% of 360,000 active; inhibition, % at 10 µM; Multiplex microsphere protease cleavage assay, flow cytometry; in the data active means inhibition above about 35%, passing the limit was not always enough; inconclusive means no clear call, values can overlap the other calls; further: plate controls were buffer without enzyme for full effect and enzyme alone for no effect
Anthrax LF prot = blocks Bacillus anthracis lethal factor protease. 0.12% of 360,000 active. inhibition, % at 10 µM. multiplex microsphere protease cleavage assay, LF. AID 588501. P15917; further: plate controls were buffer without enzyme for full effect and enzyme alone for no effect
Target sequence (P15917 whole entry, looked up): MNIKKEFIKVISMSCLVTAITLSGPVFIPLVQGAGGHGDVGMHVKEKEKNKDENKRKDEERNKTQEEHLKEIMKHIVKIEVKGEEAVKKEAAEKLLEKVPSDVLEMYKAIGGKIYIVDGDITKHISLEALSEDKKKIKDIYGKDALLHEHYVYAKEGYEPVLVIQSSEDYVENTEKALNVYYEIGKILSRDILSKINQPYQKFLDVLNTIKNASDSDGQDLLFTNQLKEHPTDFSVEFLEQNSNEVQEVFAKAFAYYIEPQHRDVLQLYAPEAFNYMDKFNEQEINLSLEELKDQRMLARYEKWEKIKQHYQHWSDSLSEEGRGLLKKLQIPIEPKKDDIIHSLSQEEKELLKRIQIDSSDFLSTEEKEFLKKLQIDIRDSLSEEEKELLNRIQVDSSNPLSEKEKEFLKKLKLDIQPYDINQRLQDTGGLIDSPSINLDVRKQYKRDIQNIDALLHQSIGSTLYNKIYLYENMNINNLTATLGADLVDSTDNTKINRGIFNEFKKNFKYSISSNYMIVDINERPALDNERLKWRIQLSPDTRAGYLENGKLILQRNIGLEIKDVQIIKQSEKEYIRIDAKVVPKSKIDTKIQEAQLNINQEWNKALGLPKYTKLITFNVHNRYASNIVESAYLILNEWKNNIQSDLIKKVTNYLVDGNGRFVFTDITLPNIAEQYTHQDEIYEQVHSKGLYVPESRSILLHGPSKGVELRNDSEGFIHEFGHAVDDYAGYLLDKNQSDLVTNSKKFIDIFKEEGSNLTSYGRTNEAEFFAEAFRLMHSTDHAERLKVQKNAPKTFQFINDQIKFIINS
BJeLR lethal = kills HRASV12-expressing BJeLR cells. 0.17% of 300,000 active. AID 1554. BJeLR (HRASV12) viability, CellTiter-Glo ATP luminescence, 48 h. inhibition, % (concentration not given with the values); in the data active means inhibition above about 50%; inconclusive means no clear call, values can overlap the other calls
BoNT A protease = inhibitors of Botulinum neurotoxin A light chain protease; multiplex microsphere protease substrate cleavage, flow cytometry; inhibition, % at 10 µM; 0.17% of 360,000 active; further: plate controls were buffer without enzyme for full effect and enzyme alone for no effect
Autofluor counter = flagged as autofluorescent in microsphere protease counterscreen; compound autofluorescence counterscreen, microsphere flow cytometry; active compounds read high; fluorescence intensity (concentration not given with the values); 3.1% of 360,000 active; AID 624483; in the data active means fluorescence intensity above about 16000; inconclusive means no clear call, values can overlap the other calls
* = called active by the depositor; ? = inconclusive; · = no result shown; ! = not confirmed by another sample. Unless noted, no stated cut-off is given here; in the data, active means inhibition above about 30%; inconclusive means no clear call, values can overlap the other calls; inactive means below that.

SMILES	SARS 3CLpro inh	BoNT F protease	Anthrax LF prot	BJeLR lethal	BoNT A protease	Autofluor counter
Cc1cccc(NC(=S)N/N=C/c2ccc([N+](=O)[O-])s2)c1	1	20	52*	2	88*	3008
COC(=O)c1sc(NC(=O)c2cc3c(s2)CCCC3)nc1C	3	-8	0	-1	-4	25221*
C[C@@H]1CN(c2c(F)c(N)c3c(=O)c(C(=O)O)cn(C4CC4)c3c2F)C[C@H](C)N1	3	·	·	·	·	·
CCOc1ccccc1CNCc1ccc(C(=O)O)cc1	2	-5	-6	-1	-1	4985
COc1ccc(C(=O)CN(C(=O)c2ccc(Cl)cc2)N2C(=O)C3CCCCC3C2=O)cc1 (configuration not stated)	1	38*	-21	2	?	11113
COc1ccc(N2CCN(C(=O)c3ccc(-n4nc(C)cc4C)cc3)CC2)cc1	2	-8	-3	-1	-4	25032*
Cc1ccc(C(=O)NCC(=O)OCC(=O)N(CC(C)C)c2c(N)n(Cc3ccccc3)c(=O)[nH]c2=O)s1	·	-2	2	·	0	3818
CCN1/C(=C\C=C2\C(=O)N(C)C(=S)N2C)Sc2ccccc21	3	-10	-16	7	2	3421
O=C(Nc1cccc(Cl)c1)Nc1ccccc1C(=O)O	4	-30	5	19	-8	8318
CCc1nc2ccc(C(=O)N(C)Cc3ccccc3)cn2c1N(C)Cc1ccc(OC)cc1	·	-13	0	·	-1	3092
O=C(Nc1cc(Cl)cc(Cl)c1)C1CCC(=O)N1Cc1ccccc1Cl (configuration not stated)	1	2	-6	3	3	21909*
CCn1c(=O)n(CC)c2cc(S(=O)(=O)Nc3ccccc3C)c(C)cc21	4	0	-6	6	?	23798*
O=S(=O)(Nc1ccc(Cc2ccncc2)cc1)c1cccs1	-2	-17	0	3	0	9265
CN(C)Cc1cn(CCC(=O)O)c2ccccc12	2	-6	1	-3	-1	24504*
COC(=O)C1CC2(C(=O)OC)CC(C(=O)OC)(CC(C(=O)OC)C2=O)C1=O (configuration not stated)	·	-8	-2	·	0	4095
Cc1nn(-c2ccccc2)c(C)c1NC(=O)COC(=O)c1cc(Br)ccc1O	·	-6	-1	-10	-1	?
CCNc1cc(Cl)nc(SC)n1	-3	1	1	4	0	4648
Cn1c(=O)[nH]c(=O)c2c1nc(Br)n2CCCSc1nc2ccccc2o1	-4	-7	0	12	?	17409*
O=C(N/N=C/c1ccc([N+](=O)[O-])o1)c1cc2ccccc2o1	2	·	·	68*	·	·
Cc1ccc(C)c(NC(=O)c2sc(Cl)nc2-c2ccccc2)c1	-1	1	-6	-6	0	3267
O=C(CCc1ccc(S(=O)(=O)N2CCOCC2)cc1)Nc1nccs1	-3	0	-4	1	0	2844
O=C(c1ccc(F)cc1)N1CCC(N2CCOCC2)CC1	2	-12	-2	1	-1	4684
O=C(Nc1ccccc1)c1cc(C2CCCCN2S(=O)(=O)c2ccc(F)cc2F)on1 (configuration not stated)	·	-1	4	·	0	2964
Cn1c(=O)c2c(nc(NCc3ccco3)n2CCc2ccccc2)n(C)c1=O	-1	-3	-2	1	1	2986
CCCCOc1ccc(CN(C)c2ncnc(N)n2)cc1	0	1	-3	3	?	22920*
SMILES	SARS 3CLpro inh	BoNT F protease	Anthrax LF prot	BJeLR lethal	BoNT A protease	Autofluor counter
C=CCc1cccc(CNc2nc3ccccc3n2C(C)C)c1O	-4	-3	-4	11	?	23489*
CCOC(=O)C(=Cc1ccc(-c2ccsc2C(=O)OC)o1)C(=O)OCC	3	1	0	6	1	22339*
CC1CSc2ccccc2NC1=S (configuration not stated)	-2	-2	-6	2	0	16476*
Cc1sc2ncn(CC(=O)NCCCC(=O)N3CCCCC3)c(=O)c2c1C	-3	1	2	-2	0	6046
Nc1cc(=O)[nH]c(SCCSc2cc(Cl)ccc2Cl)n1	0	2	-2	-13	-1	3487
Cc1ccc(/C(N)=N/OC(=O)CCC2CCCCC2)cc1	3	-5	-2	1	-2	16562*
COc1cc2[nH]c(=O)n(CCCCCC(=O)N3CCN(c4ccccc4)CC3)c(=O)c2cc1OC	-4	9	-2	5	6	19560*
Cc1oc(-c2ccc(Cl)cc2)nc1CN1CCC(C(=O)NCc2ccco2)CC1	-2	-3	-6	5	-1	4636
CC(=NCCN1CCCCC1)c1c(O)n(-c2ccccc2)c(=O)[nH]c1=O	5	?	-20	6	2	4135
COc1ccc(CNCC(O)(c2ccc(Cl)cc2)c2ccc(Cl)cc2)cc1	3	-16	-6	-2	-2	21174*
CN(CC(=O)OCC(=O)NC1CCCC1)S(=O)(=O)c1ccc(Cl)cc1	·	-7	-12	·	-2	3156
CCOC(=O)Nc1ccc2c(c1)Nc1ccccc1S2	-2	-4	-2	7	?	20181*
Cc1ccccc1-n1nnnc1-c1ccccc1	2	-2	-2	2	-3	23616*
COc1cccc2sc(N(CCCN(C)C)C(=O)c3ccc(S(=O)(=O)N4CCc5ccccc5C4)cc3)nc12	-4	-5	-4	1	-3	5123
C/C(=N\NS(=O)(=O)c1ccc(C)c([N+](=O)[O-])c1)c1cc2ccccc2o1	-1	-5	-4	-7	-1	16518*
Cc1[nH]c2ccccc2c(=O)c1CN1CCCCCC1	-6	1	7	-9	-2	3388
COc1ccc(/C=C2\COc3ccccc3C2=O)cc1OC	2	10	-1	-3	0	2611
COCCNS(=O)(=O)c1ccc(C2CNC(=O)C2)cc1 (configuration not stated)	1	-1	-2	-11	0	5261
COc1cc(OC)c(C(=O)Nc2ccc(S(=O)(=O)Nc3ncccn3)cc2)cc1OC	5	5	0	-4	4	21604*
CCCC(=O)N1CCC1(C)C(=O)NS(=O)(=O)c1cc2c(cc1C)CCCS2(=O)=O (configuration not stated)	·	-2	2	·	-1	4030
O=C(Nc1ccc(CN2CCOCC2)cc1)c1cccs1	-1	2	-3	-9	1	22111*
O=C(CCc1ccc(S(=O)(=O)N2CCOCC2)cc1)NCCc1ccccn1	-2	-2	-2	0	?	21908*
CCOC(=O)c1c(C)[nH]c(C(=O)CSc2ccc(Cl)cc2)c1C	4	-1	-24	0	?	16362*
Cc1cccc(NC(=O)CC2Nc3cccc4cccc(c34)NC2=O)c1 (configuration not stated)	7	-7	-4	1	?	17191*
COc1cc(NC(=O)C2CCCCC2)c(OC)cc1NC(=O)c1ccccc1	-3	-13	-11	5	0	3684
